The source of these data is PubChem BioAssay.

Molecules are shown by their SMILES. Activity calls are given as the source filed them. Unless noted, how the calls were made is not given here.

A short description of assay [1]: HepG2 liver cancer cell viability effects, profiling panel, resazurin fluorescence, 24 h, PK04 Diversity Set (AID 1172). Further: test concentration not given here. Conditions: higher = more signal. (In general: Alamar Blue is a resazurin reagent that responds to reducing activity.)
Assay [2] can be described thus: basal S. cerevisiae growth modulation, no modifier, primary screen, OD600, strain BY4716, 24 h, basal condition (AID 1173). Particulars: OD600, 24 h, higher = more signal, called active from +8 up or from −8 down.
A short description of assay [3]: MM1S myeloma cell viability, profiling panel, resazurin fluorescence, basal, 24 h, PK04 Diversity Set (AID 1174).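 Further: MM1S multiple myeloma cell line; test concentration not given here.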 Conditions: higher = more signal, called active from +8 up or from −8 down.
In assay [4] the target is Dihydroorotate dehydrogenase (quinone), mitochondrial (Plasmodium falciparum (isolate 3D7)) (UniProt Q08210). Put plainly: PfDHODH enzyme inhibitors, primary screen, biochemical, C-terminal His tag, absorbance 600 nm (AID 1175).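 Further: recombinant parasite enzyme with a five histidine tag at its C terminus; test concentration not given here.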 Conditions: DCIP absorbance 600 nm, higher = more signal, called active from +8 up or from −8 down.
The nature of assay [5]: P. aeruginosa biofilm formation inhibitors, primary screen, strain PAO1, LB-PBS medium, absorbance 600 nm (AID 1176). Further: test concentration not given here. Particulars: P. aeruginosa PAO1 growth/biofilm, A600, 12 h; higher = more signal.
The nature of assay [6]: S. cerevisiae RM11-1a growth modifiers, primary screen, strain RM11-1a, OD600, basal, 24 h (AID 1177).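 Further: cultures grown under basal conditions with no added stressor; test concentration not given here.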 Particulars: OD600, 24 h, higher = more signal, called active from +8 up or from −8 down.
Assay [7] is described as follows: E. coli acrAB mutant growth effects, primary screen, E. coli filamentation inducers, strain DRC39, OD650, 24 h (AID 1178).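 Further: growth measured as culture turbidity by optical density at 650 nm; test concentration not given here.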 Conditions: higher = more signal, called active from +8 up or from −8 down.
The nature of assay [8]: E. coli acrAB mutant growth effects, primary screen, E. coli filamentation inducers, strain DRC39, OD650, 48 h (AID 1179).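 Further: screen aims at cell division blockers that make cells filament.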 Conditions: E. coli DRC39 delta-acrAB growth, higher = more signal, called active from +8 up or from −8 down.
Assay [9] in a line: RPMI8226 myeloma cell viability, profiling panel, resazurin fluorescence, basal, 24 h, PK04 Diversity Set (AID 1180).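 Further: RPMI8826 multiple myeloma cell line at 5000 cells per well; test concentration not given here.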 Conditions: higher = more signal.
Assay [10] has as its target E3 ubiquitin-protein ligase XIAP (Homo sapiens) (UniProt P98170). Put plainly: XIAP binders, primary screen, biophysical, small-molecule microarray, fluorescence 635 nm (AID 1181).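 Further: score merges 667 nm emission and signal to noise over triplicate slides.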 Conditions: small-molecule microarray binding, higher = more signal.

Chain of E3 ubiquitin-protein ligase XIAP (Homo sapiens) (P98170 whole entry, looked up): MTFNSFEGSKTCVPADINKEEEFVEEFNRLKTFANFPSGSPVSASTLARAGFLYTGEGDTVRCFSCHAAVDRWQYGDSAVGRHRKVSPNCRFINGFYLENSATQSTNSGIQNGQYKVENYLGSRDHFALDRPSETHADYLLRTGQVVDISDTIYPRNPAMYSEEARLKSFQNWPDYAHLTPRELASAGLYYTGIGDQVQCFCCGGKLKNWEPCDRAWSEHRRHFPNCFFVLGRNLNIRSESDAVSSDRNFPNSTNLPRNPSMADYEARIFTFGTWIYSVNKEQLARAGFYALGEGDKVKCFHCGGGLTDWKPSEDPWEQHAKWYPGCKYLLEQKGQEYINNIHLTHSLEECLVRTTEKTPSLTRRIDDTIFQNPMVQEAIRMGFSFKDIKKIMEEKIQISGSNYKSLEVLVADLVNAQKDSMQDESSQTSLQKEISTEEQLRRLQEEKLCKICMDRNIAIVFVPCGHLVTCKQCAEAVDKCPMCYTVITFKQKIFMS
Chain of Dihydroorotate dehydrogenase (quinone), mitochondrial (Plasmodium falciparum (isolate 3D7)) (Q08210 whole entry, looked up): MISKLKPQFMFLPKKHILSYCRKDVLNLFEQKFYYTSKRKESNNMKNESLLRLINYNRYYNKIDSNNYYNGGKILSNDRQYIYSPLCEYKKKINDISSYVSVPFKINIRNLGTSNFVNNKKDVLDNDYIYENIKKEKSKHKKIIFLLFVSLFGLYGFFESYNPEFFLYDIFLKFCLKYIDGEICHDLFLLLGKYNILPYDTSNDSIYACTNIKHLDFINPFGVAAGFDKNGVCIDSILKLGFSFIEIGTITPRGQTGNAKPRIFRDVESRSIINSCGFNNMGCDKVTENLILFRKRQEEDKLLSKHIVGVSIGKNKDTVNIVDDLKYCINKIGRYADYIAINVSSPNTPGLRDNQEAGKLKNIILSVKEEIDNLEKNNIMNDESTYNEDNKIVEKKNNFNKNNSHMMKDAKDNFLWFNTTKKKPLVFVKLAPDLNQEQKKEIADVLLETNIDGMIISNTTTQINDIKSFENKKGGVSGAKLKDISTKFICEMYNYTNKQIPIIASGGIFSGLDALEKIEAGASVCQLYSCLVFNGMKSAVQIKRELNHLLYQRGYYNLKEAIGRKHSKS

On to `N#Cc1ccc(NN2C(C(O)c3ccc(B(O)O)cc3)C=CC3CN(c4ccccc4)C(=O)C32)cc1` (stereo not given), for which the z-score in assay [1] is -0.595; in assay [2], -15.4 (active); in assay [3], -1.25 (inactive); in assay [5], 0.475 (inactive); in [6], 1.56 (inactive); in assay [7], 0.898 (inactive). The z-score is 0.934 (inactive) in assay [8] and -0.662 in assay [9]. In addition, the composite z-score is -0.883 (inactive) in [4] and -0.0917 in [10].

Regarding `COC(=O)[C@@]1(Cc2ccc(F)cc2)[C@H]2c3cc(C(=O)N(C)C)n(Cc4ccsc4Br)c3C[C@H]2CN1C(=O)c1ccccc1`, the z-score in assay [1] was -1.05; in [2] it was 1.08 (inactive); in assay [3] it was -1.36 (inactive); in assay [5], 1 (inactive); in [6] it was 0.47 (inactive); in assay [7] it was -1.52 (inactive). Besides, the z-score was -0.85 (inactive) in assay [8] and -2.7 in [9]. In addition, the composite z-score in assay [4] was -0.713 (inactive); in assay [10] it was 0.447.

`CC[C@H]1C2=C3C(CC[C@H]4C(OCc5ccc(F)cc5C(F)(F)F)OC[C@](C)([C@@H]34)N(C(=O)OC(C)(C)C)C2)C(COC(C)=O)C1COC(C)=O` (stereo not given in full): the z-score is -0.409 in assay [1]; 0.249 (inactive) in assay [2]; -1.04 (inactive) in [3]; 0.523 (inactive) in assay [5]; 0.348 (inactive) in assay [6]; -1.26 (inactive) in assay [7]. The z-score in [8] is -0.539 (inactive); in [9], -0.866. Also, the results for the composite z-score in [4] and in [10] were -0.804 (inactive) and 0.48, respectively.

For `C=CCNC(=O)[C@H]1[C@@H]2C(=O)O[C@@H](c3ccccc3)[C@@H](c3ccccc3)N2[C@@H](c2ccc(OCCO)cc2)[C@]12C(=O)N(C(=O)OCCOC)c1ccc(C#CCC(C(=O)OC)C(=O)OC)cc12`, the z-score is -0.181 in assay [1]; 1.71 (inactive) in assay [2]; -0.374 (inactive) in assay [3]; 1.5 (inactive) in [5]; 2.76 (inactive) in [6]; 0.321 (inactive) in assay [7]. Further, the z-score was 0.475 (inactive) in assay [8] and -1.31 in assay [9]. For the same compound, the composite z-score is 0.0899 (inactive) in [4] and 0.0899 in assay [10].

Consider `C=C(C(=O)CC[C@@H](OC(=O)c1ccccc1-c1ccccc1C(=O)O)c1ccc(CO)o1)C(C)C`, for which the z-score in assay [1] is -0.31; in [2], -0.317 (inactive); in assay [3], 0.114 (inactive); in assay [5], 1.63 (inactive); in [6], 0.0083 (inactive); in assay [7], 0.159 (inactive). In addition, the z-score is -0.171 (inactive) in [8] and 0.16 in [9]. The composite z-score in assay [4] is -2.18 (inactive); in [10], -0.282.

In the case of `C=CCNC(=O)[C@@H]1[C@H]2C(=O)O[C@H](c3ccccc3)[C@H](c3ccccc3)N2[C@H](c2ccc(OCCO)cc2)[C@@]12C(=O)Nc1ccc(C#CCNC(N)=O)cc12`, the z-score in [1] is -0.0448; in [2], 1.23 (inactive); in [3], -0.286 (inactive); in [5], 1.18 (inactive); in [6], 1.06 (inactive); in [7], 0.0047 (inactive). Further, the z-score in assay [8] was -0.568 (inactive); in assay [9], 0.671. Further, the composite z-score in assay [4] is -0.157 (inactive); in assay [10], 0.129.

As for `CC(C)N1CC=CC23O[C@@H]4/C=C\CCCOC(=O)C4[C@H]2C(=O)N(C(C)CO)[C@@H]3C1=O` (stereo not given in full), the z-score in [1] is 0.876; in [2], -1.69 (inactive); in assay [3], 0.832 (inactive); in assay [5] it was 0.0126 (inactive); in assay [6] it was 0.14 (inactive); in [7], 1.1 (inactive). The z-score was 0.906 (inactive) in assay [8] and 0.734 in assay [9]. In addition, the composite z-score in assay [4] was -0.555 (inactive); in [10] it was -0.102.

As for `[N-]=[N+]=NCc1ccccc1[C@H]1OC(c2ccc(OCCCO)cc2)=N[C@@]1(Cc1ccccc1N=[N+]=[N-])C(N)=O`, the z-score is 0.794 in [1]; -2.02 (inactive) in [2]; 0.393 (inactive) in assay [3]; -0.0963 (inactive) in assay [5]; 0.77 (inactive) in [6]; 0.0162 (inactive) in assay [7]. The values for the z-score in assay [8] and in assay [9] were 0.394 (inactive) and -0.103, respectively. The composite z-score in assay [4] is -0.0773 (inactive); in assay [10] it was -0.0773.

For `C=CC[C@]1(C(=O)NCCN2CCOCC2)N=C(c2ccc(OCCCO)cc2)O[C@H]1c1ccccc1`, the z-score in assay [1] was 0.543; in assay [2] it was -0.916 (inactive); in assay [3], 0.635 (inactive); in [5], 0.509 (inactive); in assay [6] it was -0.548 (inactive); in assay [7] it was -0.0082 (inactive). Moreover, the z-score in assay [8] is -0.864 (inactive); in [9] it was 0.749. Further, the composite z-score in [4] is 0.507 (inactive); in assay [10], -0.0351.

On to `CCCCN1CC=CC23O[C@@H]4/C=C\CCC(C)OC(=O)C4[C@H]2C(=O)N(CCO)[C@@H]3C1=O` (stereo not given in full), for which the z-score in assay [1] was 1; in assay [2] it was 0.256 (inactive); in assay [3], 0.498 (inactive); in assay [5] it was 0.0279 (inactive); in [6], -0.348 (inactive); in assay [7] it was 0.32 (inactive). For the same compound, the z-score in assay [8] was -0.178 (inactive); in assay [9] it was 0.82. Moreover, the composite z-score was -0.252 (inactive) in assay [4] and 0.0026 in [10].

As to `CC[C@@H](O[Si](C#C[Si](C(C)C)(C(C)C)C(C)C)(C(C)C)C(C)C)c1cn([C@H](CO)Cc2ccccc2)nn1`, the z-score was 1.03 in assay [1]; 1.79 (inactive) in [2]; 0.604 (inactive) in [3]; 0.183 (inactive) in assay [5]; 0.959 (inactive) in assay [6]; -0.316 (inactive) in assay [7]. The figures for the z-score in assay [8] and in assay [9] were 0.413 (inactive) and 1.24, respectively. The composite z-score is -0.572 (inactive) in [4] and -0.207 in assay [10].

`C=C(C(=O)CC[C@@H](OC(=O)c1ccccc1-c1ccccc1C(=O)O)c1cccc(OCCO)c1)C(C)C`: the z-score in assay [1] is 0.821; in assay [2], -1.96 (inactive); in [3], 1 (inactive); in assay [5], 0.661 (inactive); in assay [6], -0.364 (inactive); in assay [7], 0.546 (inactive). Further, the z-score in assay [8] was 0.332 (inactive); in assay [9] it was 1.82. Moreover, the composite z-score was -1.26 (inactive) in assay [4] and 0.112 in [10].

Regarding `C[C@]1(C(=O)NCC(F)(F)F)c2ccccc2C(=O)N(Cc2cc(C(F)(F)F)cc(C(F)(F)F)c2)[C@H]1c1ccc(CO)cc1`, the z-score in [1] is 0.373; in [2] it was -0.234 (inactive); in [3], 1.2 (inactive); in assay [5], 0.5 (inactive); in assay [6], 0.507 (inactive); in assay [7], 0.712 (inactive). For the same compound, the results for the z-score in assay [8] and in [9] were 0.827 (inactive) and 1.13, respectively. The composite z-score in assay [4] is -0.954 (inactive); in assay [10], -0.0099.
